Broadly, the inhibition is the drop in the measured response relative to a control, in per cent.

Several values for one entry are separate records, joined by “and”; a condition that tells them apart may be missing. Equal entries are not always repeated. About 210 (0.062%) of roughly 340,000 compounds were called active. No stated cut-off is given here; in the data, active means inhibition above about 30% (passing the limit was not always enough); inconclusive means no clear call, values can overlap the other calls. This excerpt belongs to a sample that is enriched for actives.

In PubChem BioAssay AID488965 (Broad Institute, 2010) one finds inhibition data, which are given here for 32 compounds.

The subject of the test is PvdQ acylase [Pseudomonas aeruginosa LESB58]. In words: P. aeruginosa PvdQ acylase inhibitors, primary screen, biochemical, fluorescence, plate reader and imaging, single point (AID 488965).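 Further: 0% = vehicle neutral wells and 100% = reference inhibitor wells.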 To be noted: purified PvdQ acylase, at 10 µM, active compounds read high.
For the compound `CO[C@@H]1[C@@H](OC(N)=O)[C@@H](O)C(Oc2ccc3c(O)c(NC(=O)c4ccc(O)c(CC=C(C)C)c4)c(=O)oc3c2C)OC1(C)C` (some centres not stated), the inhibition was 3.42% (inactive).
The figure for `COc1ccc(Cn2cc(CN3CCS(=O)(=O)N(Cc4ccc(-c5cccc(Cl)c5)cc4)C(C)C3=O)nn2)cc1` (configuration not stated) is 6.04% (inactive); for `CCOC(=O)N1CCN(Cc2nc3ccc([N+](=O)[O-])cc3c(=O)n2-c2cccc(OC)c2)CC1` it is -6.54% (inactive).
As for `Cc1ccc(N(C(=O)Cc2cccs2)C2C=CS(=O)(=O)C2)cc1Cl` (configuration not stated), the figure is -5.8% (inactive); as for `CN1CCN(S(=O)(=O)c2ccc(Nc3ccc(F)cc3)nc2)CC1`, 4.04% (inactive).
As to `CCNC(=O)N1CCCC(C(=O)c2ccc(-c3ccccc3)cc2)C1` (configuration not stated), the inhibition was -11% (inactive).
Consider `c1ccc2cc(CCCc3cc4ccccc4cn3)ncc2c1`, for which the inhibition was 21.2% (inactive).
Turning to `CC(Sc1nnc(Cc2ccc([N+](=O)[O-])cc2)o1)C(N)=O` (configuration not stated), the inhibition was 5.89% (inactive).
As for `ONC(=Nc1ccccc1)c1ccccc1Cl`, the inhibition is -2.68% (inactive).
The figure for `CCN1CCN(c2ccc([N+](=O)[O-])cc2C(=O)c2ccc(Cl)cc2)CC1` is -6.71% (inactive); for `CCCCNC(=O)N1CCCC(N(C)CCc2ccc(OC)c(OC)c2)C1` (configuration not stated) it is -14.5% (inactive).
The figure for `O=C(NCc1cccc(CNC(=O)Nc2cccc(O)c2)c1)Nc1cccc(O)c1` is 8.11% (inactive); for `O=C(Nc1c2c(nn1-c1ccc(F)cc1)CS(=O)C2)C12CC3CC(CC(C3)C1)C2` (configuration not stated) it is -15.9% (inactive); for `Cc1ccc(NC(=O)CCOc2ccccc2)cc1S(=O)(=O)Nc1ccccc1Cl` it is -5.34% (inactive).
As to `Cc1ccc(C(=O)COC(=O)c2cccc(N3C(=O)c4c(C)nc5ccccc5c4C3=O)c2)cc1C`, the inhibition was -0.235% (inactive) and -7.76% (inactive).
As for `OC(CNCC1CCCO1)Cn1c2ccc(Br)cc2c2cc(Br)ccc21` (configuration not stated), the inhibition was -10.5% (inactive).
As for `CCOc1ccc(OCC)c(NC(=O)CCS(=O)(=O)c2ccc(C)cc2)c1`, the figure is -14.3% (inactive); as for `Cc1ccc(N(CCC(=O)O)S(=O)(=O)c2cccc(C(F)(F)F)c2)cc1`, -8.9% (inactive).
As for `COc1cc(OC)cc(-c2cc3ccc(F)cc3cn2)c1`, the figure is 8.09% (inactive).
`O=C(N/N=C/c1ccc(Cl)cc1)c1nc2ccc([N+](=O)[O-])cc2c(=O)[nH]1`: the inhibition was -8.55% (inactive).
With `CCOC(=O)C1CCCN(C(=O)C2CCN(c3nnc(-n4cccc4)s3)CC2)C1` (configuration not stated), the inhibition was -9.35% (inactive).
Take `CCOC(=O)C1(Cc2ccc(O)cc2)NC(c2ccccc2F)C2C(=O)N(C)C(=O)C21` (configuration not stated): the inhibition is -8.27% (inactive).
Turning to `COCCCNC(=O)/C(C#N)=C/c1c(N2CCCCCC2)nc2ccccn2c1=O`, the inhibition is -15.4% (inactive).
The figure for `COc1ccc(C(=O)NC2CCN(C(=O)Nc3ccc(F)cc3)CC2)cc1` is -6.33% (inactive); for `CN1CCN(Cc2c(C(=O)N3CCc4ccccc4C3)nc3ccc(Cl)cn23)CC1` it is 9.88% (inactive); for `CC(=O)c1ccccc1NC(=O)C1CC(=O)N(c2ccc3c(c2)OCCO3)C1` (configuration not stated) it is 3.1% (inactive).
The figure for `O=C(N/N=C/c1cccc(OC(=O)c2ccc([N+](=O)[O-])cc2)c1)c1cccnc1` is -8.47% (inactive).
In the case of `COc1ccc(S(=O)(=O)N2C[C@H]3CON(C)[C@H]3C[C@H]2c2cccc(Br)c2)cc1`, the inhibition was 4.46% (inactive).
For the compound `CCOC(=O)C1CCN(C(=O)COc2cccc3ccccc23)CC1`, the inhibition was -22% (inactive).
With `Cc1nc2ccccc2c(=O)n1-c1ccc(F)c(NC(=O)c2cccs2)c1`, the inhibition is 4.62% (inactive).
Consider `O=C(NCCc1ccccc1)C1CC1`, for which the inhibition was 11.7% (inactive).
As for `CCc1cccc(NC(=O)CCCN2C(=O)C(c3ccccc3)Oc3cccnc32)c1` (configuration not stated), the figure is -6.79% (inactive).
